Tb PFK block = blocks T. brucei phosphofructokinase; O15648; T. brucei PFK, ADP-Glo luminescence; Potency, µM (titrated, usually from 57.5 µM), actives largely listed as inhibitors; 0.17% of 330,000 active; AID 485367; active = well fitted inhibition curve with a large enough effect; inconclusive = small, poorly fitted or top-dose-only effect, or effect the other way; note: nearly all actives have a fitted effect of over 60% in size
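1.25 nM PFK with 0.5 mM F6P and 0.1 mM ATP in 0.1 M TEA pH 8.0, 5 mM MgCl2, incubated 45 min at room temperature; ADP measured by ADP-Glo luminescence; compounds titrated up to 57 uM.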
RGS12 GoLoco inh = RGS12 GoLoco-Gai1 interaction inhibition | P63096 | Gai1:RGS12 GoLoco peptide FP, rhodamine, 10 min | Potency, µM (titrated, usually from 61.6 µM), usual class: inhibitors | 0.44% of 230,000 active | AID 880; active = well fitted inhibition curve with a large enough effect, not every such curve was filed as active; inactive = no such curve, though single readings can be large or run the other way; note: nearly all actives have a fitted effect of over 30% in size
MLL CXXC-DNA inh = blocks binding of human MLL CXXC domain to DNA; Q03164; MLL-CXXC / FITC-HOXA9 DNA fluorescence polarization; Potency, µM (top dose mostly 115 µM), most hits filed as inhibitors; 0.037% of 290,000 active; active = well fitted inhibition curve with a large enough effect in the polarisation, with a control signal flat, not every such curve was filed as active; inconclusive = small, poorly fitted or top-dose-only effect, or effect the other way, or a change in a side signal; inactive = no such curve, though single readings can be large or run the other way; the % refers to the polarisation
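Steps: dispense CXXC domain solution (7 uM) → pin compounds or unlabeled HOX-A9 DNA control → 5 min ambient → add FLSN-HOX-A9 solution (50 nM) → spin → 30 min ambient → fluorescence polarization. Tris pH 7.5/NaCl/DTT/BSA buffer.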
Menin MLL FP FL = inhibitors of human menin-MLL interaction, wild-type MLL peptide | Fluorescence polarization, fluorescein-MLL peptide displacement from menin | FP activity change, % at 61.4 µM | 290,000 tested, under 10 active; active = well fitted curve in the direction sought with a large enough effect in the polarisation, not every such curve was filed as active; inconclusive = small, poorly fitted or top-dose-only effect, or effect the other way, or a change in a side signal; inactive = no such curve, though single readings can be large or run the other way; the % refers to the polarisation
Menin-MLL TR inh = menin-MLL binding inhibition, Texas Red mutant peptide | Potency, µM (titrated, usually from 61.6 µM), hits mostly inhibitors | 0.23% of 270,000 active | AID 1768 | Menin + Texas Red MLL mutant peptide, fluorescence polarization | O00255; active = well fitted inhibition curve with a large enough effect in the polarisation, with a control signal flat, not every such curve was filed as active; inconclusive = small, poorly fitted or top-dose-only effect, or effect the other way, or a change in a side signal; inactive = no such curve, though single readings can be large or run the other way; the % refers to the polarisation
Target sequence (O00255 whole entry, looked up): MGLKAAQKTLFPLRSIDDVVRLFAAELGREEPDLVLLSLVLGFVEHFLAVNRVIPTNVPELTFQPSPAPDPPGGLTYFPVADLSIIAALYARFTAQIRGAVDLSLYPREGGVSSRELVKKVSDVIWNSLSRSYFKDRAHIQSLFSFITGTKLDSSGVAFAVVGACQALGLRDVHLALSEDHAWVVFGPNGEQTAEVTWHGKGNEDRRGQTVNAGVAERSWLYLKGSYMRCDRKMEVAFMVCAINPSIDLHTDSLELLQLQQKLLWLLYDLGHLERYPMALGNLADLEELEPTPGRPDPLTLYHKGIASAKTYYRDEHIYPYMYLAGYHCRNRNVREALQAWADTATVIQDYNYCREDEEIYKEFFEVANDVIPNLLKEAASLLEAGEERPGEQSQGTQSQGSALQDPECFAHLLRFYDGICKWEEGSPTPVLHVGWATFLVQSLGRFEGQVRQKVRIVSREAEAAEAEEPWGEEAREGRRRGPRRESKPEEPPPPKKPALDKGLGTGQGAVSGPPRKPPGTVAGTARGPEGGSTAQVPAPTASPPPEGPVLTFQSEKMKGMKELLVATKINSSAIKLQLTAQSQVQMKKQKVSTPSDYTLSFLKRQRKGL
Numbers stand for hits; ! = a repeat was not active; [ ] = another dose, or the depositor's remark. The list is not random: actives were taken first. Their share in the collection is about 0.43%.

For N#Cc1cccc(NC(=O)Cn2c3[n+](c4ccc(C(F)(F)F)cc42)CCCCC3)c1 the results were Tb PFK block inactive, RGS12 GoLoco inh 14µM, MLL CXXC-DNA inh inactive, Menin MLL FP FL inactive and Menin-MLL TR inh inactive.
`ClP(Cl)(Cl)(Cl)Cl` gave RGS12 GoLoco inh inactive.
Screening CN(C)C1CCc2[nH]c3ccc(NC(=O)c4ccc(F)cc4)cc3c2C1 (configuration not stated) returned Menin MLL FP FL inactive and Menin-MLL TR inh inactive.
Screening Cc1o[nH]c(=O)c1CCC(N)C(=O)O (configuration not stated) returned RGS12 GoLoco inh inactive.
For O=c1cc(Cl)[nH]c(=O)n1Cc1ccccc1 the results were Tb PFK block inactive, MLL CXXC-DNA inh inactive, Menin MLL FP FL inactive and Menin-MLL TR inh inactive.
Screening CCC1=NNc2cccc3c(OC)ccc1c23 returned Tb PFK block inactive, RGS12 GoLoco inh 18µM, MLL CXXC-DNA inh inactive, Menin MLL FP FL inactive and Menin-MLL TR inh inconclusive.
Screening CN(C)CC1CCn2c(c(C3=C(c4cn(C)c5ccccc45)C(=O)NC3=O)c3ccccc32)C1 (configuration not stated) returned Menin MLL FP FL inactive and Menin-MLL TR inh inconclusive.
Screening O=[N+]([O-])c1cc(/C=N\Nc2nccs2)ccc1O returned Tb PFK block 9.5µM, RGS12 GoLoco inh inactive, MLL CXXC-DNA inh inactive, Menin MLL FP FL inactive and Menin-MLL TR inh inconclusive.
Cc1cc(=O)oc2c(CN3CCCC3)c(O)c(Cl)cc12 was read as Tb PFK block inactive, MLL CXXC-DNA inh inactive, Menin MLL FP FL inconclusive and Menin-MLL TR inh inactive.
`C[N+](C)(C)CCOC(=O)C1(c2ccccc2)CCCC1` gave Tb PFK block inactive, RGS12 GoLoco inh 7.1µM, MLL CXXC-DNA inh inactive, Menin MLL FP FL inactive and Menin-MLL TR inh inactive.
For CC(Oc1ccccc1)C(=O)Nc1ccccc1O (configuration not stated) the results were Tb PFK block inactive, RGS12 GoLoco inh inactive, MLL CXXC-DNA inh inactive, Menin MLL FP FL inactive and Menin-MLL TR inh inactive.
COC(=O)C1=C(C(=O)OC)[C@@H]2Nc3ccccc3[C@@]23C[C@@H](C(=O)OC)N(S(=O)(=O)c2ccc(OC)cc2)C3=N1 was read as RGS12 GoLoco inh inactive[14.2 µM], Menin MLL FP FL inactive[11.7 µM] and Menin-MLL TR inh inactive[11.7 µM].
Cc1cc(N)ccc1N1CCCC1 was read as Tb PFK block inactive, RGS12 GoLoco inh 14µM, MLL CXXC-DNA inh inconclusive, Menin MLL FP FL inactive and Menin-MLL TR inh 28µM.
`CCC[C@H]1C[C@H](C(=O)NC(C(C)Cl)C2O[C@@H](SC)C(OP(=O)(O)O)[C@@H](O)[C@@H]2O)N(C)C1` (some centres not stated) gave Menin MLL FP FL inactive and Menin-MLL TR inh inactive.
Screening CCN(CCCc1ccccc1)CCCc1ccccc1 returned Tb PFK block inactive, RGS12 GoLoco inh 28µM!, MLL CXXC-DNA inh inactive, Menin MLL FP FL inactive and Menin-MLL TR inh inconclusive.
Screening CC(=O)C1=C(O)C=C2Oc3c(C(C)=O)c(O)c(C)c(O)c3C2(C)C1=O (configuration not stated) returned RGS12 GoLoco inh inactive, Menin MLL FP FL inconclusive and Menin-MLL TR inh inactive.
COc1cc2ncnc(Nc3cccc(Cl)c3)c2cc1OC was read as Tb PFK block inactive, RGS12 GoLoco inh 2µM!, MLL CXXC-DNA inh inactive, Menin MLL FP FL inconclusive and Menin-MLL TR inh inactive.
`CC(=O)[C@@H]1[C@H]2[C@H](C(=O)[C@H]3OC[C@@H]2O3)[C@H]2C=Cc3ccccc3N21` gave RGS12 GoLoco inh inactive, Menin MLL FP FL inconclusive and Menin-MLL TR inh inconclusive.
COc1ccccc1COCC(O)CNCCc1ccc(C(F)(F)F)cc1 (configuration not stated) was read as Tb PFK block inactive, MLL CXXC-DNA inh inactive, Menin MLL FP FL inactive and Menin-MLL TR inh 22µM.
For CCN(CCCC(=O)c1ccc(F)cc1)CCc1ccccc1 the results were Tb PFK block inactive, MLL CXXC-DNA inh inactive, Menin MLL FP FL inactive and Menin-MLL TR inh inactive.
`CS[C@@H]1SC[C@H]2C(=O)N(C)C(C(C)C)C(=O)OC[C@@H](NC(=O)c3cnc4ccccc4n3)C(=O)N[C@@H](C)C(=O)N(C)[C@H]1C(=O)N(C)C(C(C)C)C(=O)OC[C@@H](NC(=O)c1cnc3ccccc3n1)C(=O)N[C@@H](C)C(=O)N2C` (some centres not stated) gave Menin MLL FP FL inactive and Menin-MLL TR inh inconclusive.
O=C1OC2(c3cc(Br)c(O)c(Br)c3Oc3c2cc(Br)c(O)c3Br)c2c(Cl)c(Cl)c(Cl)c(Cl)c21 was read as RGS12 GoLoco inh 0.79µM.
CCOC(=O)c1ccc2c(c1)C1C=CCC1C(C(=O)O)N2 (configuration not stated) was read as Tb PFK block 19µM, RGS12 GoLoco inh inactive, MLL CXXC-DNA inh inactive, Menin MLL FP FL inactive and Menin-MLL TR inh inconclusive.
For C[n+]1cccc(/C=N/NC(=O)CC23CC4CC(CC(C4)C2)C3)c1 the results were Tb PFK block inactive, RGS12 GoLoco inh 4µM, MLL CXXC-DNA inh inactive and Menin MLL FP FL inactive.
`COC1CC2CCC(C)[C@](O)(O2)C(=O)C(=O)N2CCCCC2C(=O)OC(C(C)CC2CCC(O)C(OC)C2)CC(=O)C(C)/C=C(/C)C(O)C(OC)C(=O)C(C)CC(C)C=CC=C/C=C\1C` (some centres not stated) gave MLL CXXC-DNA inh inactive, Menin MLL FP FL inactive and Menin-MLL TR inh inactive.
Cn1c(N=Nc2ccccc2)nc2ccccc21 was read as Tb PFK block 12µM, RGS12 GoLoco inh inactive, MLL CXXC-DNA inh inactive and Menin-MLL TR inh inactive.
`Nc1ncnc2c1ncn2C1O[C@H](CO)[C@@H](O)[C@@H]1O` (some centres not stated) gave Tb PFK block inactive.
For CCN1CCN(c2ccc(N)cc2C)CC1 the results were Tb PFK block inactive, RGS12 GoLoco inh inactive, MLL CXXC-DNA inh inactive, Menin MLL FP FL inactive and Menin-MLL TR inh inactive.
`O=C(Nc1ccc(Cl)c(Cl)c1)Nc1nnc(CC2=CCCCC2)s1` gave Tb PFK block inactive, RGS12 GoLoco inh inactive, MLL CXXC-DNA inh inactive, Menin MLL FP FL inactive and Menin-MLL TR inh 25µM.
For Cc1ccc(/C=C/C2=CC3(C)CC2(C)C(c2ccc(C)cc2)CC3=O)cc1 (configuration not stated) the results were Menin MLL FP FL inactive[11.7 µM] and Menin-MLL TR inh 10µM.
For CCCCc1c(CCC)c(=N)c2ccccc2n1C the results were Tb PFK block inactive, RGS12 GoLoco inh 11µM, MLL CXXC-DNA inh inactive, Menin MLL FP FL inactive and Menin-MLL TR inh inactive.
Screening CNC1C(O)C(OC2C(N)CC(N)C(OC3OC(CN)=CCC3N)C2O)OCC1(C)O (configuration not stated) returned MLL CXXC-DNA inh inactive, Menin MLL FP FL inactive and Menin-MLL TR inh inactive.
For O=C(COc1ccc(Cl)cc1Cl)Nc1ccccn1 the results were Tb PFK block 17µM, RGS12 GoLoco inh inactive, MLL CXXC-DNA inh inactive, Menin MLL FP FL inactive and Menin-MLL TR inh inactive.
Screening O=C(CCc1ccc(O)c(O)c1)N/N=C/c1ccc2c(c1)OCO2 returned Tb PFK block 4.3µM and MLL CXXC-DNA inh inactive.
CCC(C)(C)c1ccc(O)cc1 was read as Tb PFK block inactive, RGS12 GoLoco inh 8.9µM!, MLL CXXC-DNA inh inactive, Menin MLL FP FL inactive and Menin-MLL TR inh inactive.
`COc1ccc(OC)c2sc(NC(=O)c3ccc(S(=O)(=O)N4CCOCC4)cc3)nc12` gave Tb PFK block inactive, RGS12 GoLoco inh inactive, MLL CXXC-DNA inh inactive, Menin MLL FP FL inactive and Menin-MLL TR inh 18µM.
`C[n+]1ccccc1C1CCCC/C1=N\NC(N)=S` (configuration not stated) gave Tb PFK block inactive, RGS12 GoLoco inh 10µM, MLL CXXC-DNA inh inactive, Menin MLL FP FL inactive and Menin-MLL TR inh inactive.
`Cc1ccccc1CS(=O)(=O)CCC(=O)NCCCN1CCN(c2ccccc2F)CC1` gave Tb PFK block inactive, RGS12 GoLoco inh inactive, MLL CXXC-DNA inh inactive, Menin MLL FP FL inactive and Menin-MLL TR inh inactive.
Cc1ccc(-n2c(C)cc(/C=N/Nc3ccc([N+](=O)[O-])cn3)c2C)cc1 was read as Tb PFK block inactive, RGS12 GoLoco inh 3.5µM, MLL CXXC-DNA inh inactive, Menin MLL FP FL inactive and Menin-MLL TR inh inactive.
COc1ccc(C2=N[C@@H](C(C)C)CO2)cc1 was read as RGS12 GoLoco inh inactive, Menin MLL FP FL inconclusive and Menin-MLL TR inh inactive.

Compound activity from PubChem.
